According to PubChem BioAssay (NCI):
Compounds without any hit were thinned out: in the full panel of roughly 83,000, 20% have a hit.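 Growth was measured after 48 h exposure to one concentration of compound in 96-well plates. Values under 10 count as active.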 Calls of active or inactive are those of the source.

Key:
Test in all cases: NCI-60 one-dose screen, 48 h (100 = growth as untreated, 0 = no growth, -100 = all killed)
Conditions in all cases: 10 µM unless noted
[1] = test system: SR leukemia
[2] = test system: OVCAR-8 ovarian
[3] = test system: OVCAR-5 ovarian
[4] = test system: OVCAR-4 ovarian
[5] = test system: SK-OV-3 ovarian
[6] = test system: IGROV1 ovarian
[7] = test system: OVCAR-3 ovarian
[8] = test system: HS 578T breast
[9] = test system: NCI/ADR-RES ovarian
[10] = test system: T-47D breast
[11] = test system: BT-549 breast
[12] = test system: MDA-MB-435 melanoma
[13] = test system: SW-620 colon
[14] = test system: MCF7 breast
[15] = test system: HCT-116 colon
[16] = test system: HCC-2998 colon
[17] = test system: KM12 colon

Measured: growth

c1ccc(-c2ccc(-c3ccccc3)[nH]2)cc1
inactive: [1] 96.1% | [2] 101% | [3] 104% | [4] 75.8% | [5] 107% | [6] 85.8% | [7] 106% | [8] 100% | [9] 96.4% | [10] 89.6% | [11] 99.8% | [12] 97.9% | [13] 105% | [14] 85.9% | [15] 92.7% | [16] 99.9% | [17] 97%

CC1(C)CN(CCNc2nccc(-c3c(-c4cccc(O)c4)nc4sccn34)n2)S(=O)(=O)N1
inactive: [1] 17.5% | [2] 103% | [3] 94.1% | [4] 70.9% | [5] 44.7% | [6] 38.5% | [7] 77.5% | [8] 71.6% | [9] 111% | [10] 75.6% | [11] 80.9% | [12] 19.9% | [13] 87.6% | [14] 70% | [15] 28% | [16] 93.4% | [17] 76.4%

Cc1cc2nc(CN)[nH]c2cc1C
inactive: [1] 97.2% | [2] 106% | [3] 112% | [4] 112% | [5] 104% | [6] 111% | [7] 100% | [8] 114% | [9] 112% | [10] 94.4% | [11] 101% | [12] 109% | [13] 108% | [14] 96.7% | [15] 104% | [16] 106% | [17] 103%

COc1ccc(-c2nn(C(=O)NCCN(C)C)cc2-c2ccncc2)cc1Cl
inactive: [1] 20.5% | [2] 20.4% | [3] 76.9% | [4] 57.6% | [6] 54.1% | [7] 51.3% | [8] 66.5% | [9] 14.5% | [10] 37.1% | [11] 58.6% | [13] 30.5% | [14] 19.3% | [15] 23.1% | [16] 76.4% | [17] 43.3%
active: [5] 9.29% | [12] -25.3%

O=[N+]([O-])c1ccc(N/N=C\c2ccc(O)cc2O)nc1
inactive: [1] 15.3% | [2] 25.4% | [3] 57.9% | [4] 40% | [5] 25.8% | [6] 28.7% | [7] 74.8% | [8] 90.8% | [9] 20.6% | [10] 38.5% | [11] 38% | [12] 45% | [13] 56.4% | [14] 27.4% | [15] 21.3% | [16] 10.6% | [17] 29.2%

C[Si](C)(C)C(c1ccccc1)c1ccccc1
inactive: [1] 86.8% | [2] 102% | [3] 110% | [4] 109% | [5] 98.4% | [6] 97.1% | [7] 113% | [8] 98.9% | [9] 98.9% | [10] 91.4% | [11] 108% | [12] 92.1% | [13] 101% | [14] 106% | [15] 97.7% | [16] 97.2% | [17] 107%

CCCCn1cnc2c(SCc3ccc([N+](=O)[O-])cc3)nc(N)nc21
inactive: [1] 37.6% | [2] 90.9% | [3] 91.5% | [4] 76.3% | [5] 116% | [6] 90.3% | [7] 98.4% | [8] 107% | [9] 89.3% | [10] 80% | [11] 90.4% | [12] 98% | [13] 109% | [14] 91.2% | [15] 92.5% | [16] 90.7% | [17] 97.9%

CC(NC(=O)c1ccccc1)C(=O)Nc1ccccc1 (stereo unspecified)
inactive: [1] 89.9% | [2] 103% | [3] 107% | [4] 114% | [5] 113% | [6] 128% | [7] 135% | [8] 114% | [9] 108% | [10] 117% | [11] 104% | [12] 112% | [13] 108% | [14] 97.9% | [15] 97.2% | [16] 99.4% | [17] 108%

COc1cc(/C=C/c2cc(/C=C/c3ccc(O)c(OC)c3)n(C(=O)Nc3ccc(F)c(Cl)c3)n2)ccc1O
active: [1] 1.44% | [2] -44% | [3] 0.879% | [4] 9.26% | [5] -31.2% | [6] 4.57% | [7] -26.4% | [8] -12.9% | [10] 2.29% | [11] -24.2% | [12] -25.9% | [13] 2.03% | [14] 2.06% | [15] 2.15% | [16] 9.75% | [17] 0.0776%
inactive: [9] 12%

CCOC(=O)CCN(CCC(=O)OCC)c1ccccc1
inactive: [1] 104% | [2] 94.5% | [3] 92.2% | [4] 113% | [5] 87.1% | [6] 87.4% | [7] 85.2% | [8] 106% | [9] 105% | [10] 95.7% | [11] 97.9% | [12] 124% | [13] 103% | [14] 101% | [15] 95.4% | [16] 119% | [17] 93.5%

c1csc(-c2cnc3nonc3n2)c1
inactive: [1] 39.3% | [2] 79.2% | [3] 107% | [4] 89.5% | [5] 92.7% | [6] 76.9% | [7] 84.2% | [8] 92.5% | [9] 95% | [10] 45.9% | [11] 87.3% | [12] 98.6% | [13] 99.7% | [14] 61.3% | [15] 66.6% | [16] 112% | [17] 91.5%

CCN(CC)CCNC(=O)n1cc(-c2ccncc2)c(-c2ccc(Cl)c(OC)c2)n1
inactive: [1] 80.7% | [2] 31% | [3] 98.8% | [4] 92.6% | [5] 75.5% | [6] 88.8% | [7] 101% | [8] 90.1% | [9] 83.5% | [10] 69.2% | [11] 96.3% | [12] 97.2% | [13] 113% | [14] 85.9% | [15] 84% | [16] 99% | [17] 103%

c1cc(C2CCCCC2)ccc1-c1cnc2nonc2n1
active: [1] 4.98% | [2] 8.93% | [7] 1.51% | [9] -3.11% | [11] 9.82% | [12] -28.4% | [14] 7.11% | [15] 4.27% | [16] 8.72%
inactive: [3] 25.7% | [4] 43.9% | [5] 33.5% | [6] 34.8% | [8] 58.1% | [10] 20.7% | [13] 22% | [17] 14.2%

COc1cc(-c2nn(C(=O)NCCN3CCN(C)CC3)cc2-c2ccncc2)ccc1Cl
inactive: [1] 77.5% | [2] 24.5% | [3] 84.6% | [4] 78% | [5] 55.1% | [6] 75% | [7] 97.2% | [8] 76.9% | [9] 82.4% | [10] 62.2% | [11] 88.1% | [12] 80.4% | [13] 111% | [14] 76.5% | [15] 76.9% | [16] 93.7% | [17] 96.4%

Cc1cccc(/C=N/n2c(-c3ccc(Cl)cc3)nc3c(Br)cc(Br)cc3c2=O)c1
active: [4] -3.16%
inactive: [1] 73.1% | [2] 32.5% | [3] 50.2% | [5] 39.5% | [6] 31.9% | [7] 38.2% | [8] 65.1% | [9] 30.5% | [10] 44.4% | [11] 88% | [12] 66% | [13] 59.1% | [14] 36.7% | [15] 22.2% | [16] 55.6% | [17] 52.4%

COc1cc(Cl)cc(-c2nn(C(=O)NCCN3CCOCC3)cc2-c2ccncc2)c1
active: [12] 2.37%
inactive: [1] 29.8% | [2] 72.9% | [3] 99.5% | [4] 102% | [5] 48.7% | [6] 61.5% | [7] 20.3% | [8] 97% | [9] 60.9% | [10] 57.4% | [11] 115% | [13] 57.5% | [14] 28.1% | [15] 51.3% | [16] 88.6% | [17] 61.7%

CCCCCCCC/C=C/CCCCCCCC1=NC(C)(C)CN1C(C)C
active: [1] -46.7% | [2] -20.8% | [6] -29.9% | [7] -55.7% | [8] 6.92% | [9] -6.48% | [10] -29.2% | [12] -58.3% | [13] -69.8% | [14] -60.5% | [15] -74.8% | [16] -91.8% | [17] -77.1%
inactive: [3] 58.1% | [4] 18.9% | [5] 55.4% | [11] 60.9%

CCCCc1nc(Cl)c(C2CC(c3ccc(S(N)(=O)=O)cc3)=NN2c2ccc(C#N)cc2)[nH]1 (stereo unspecified)
inactive: [1] 80.5% | [2] 83.2% | [3] 88.5% | [4] 98.2% | [5] 96.4% | [6] 93% | [7] 92.5% | [8] 79.4% | [9] 107% | [10] 68.7% | [11] 80.6% | [12] 93.9% | [13] 91.8% | [14] 76.1% | [15] 85.8% | [16] 109% | [17] 99.8%
